{
  "source": "PubChem BioAssay AID1851",
  "about": "(National Center for Advancing Translational Sciences (NCATS), 2009)",
  "note": "Where “and” joins values, the source holds several entries; their conditions need not be identical. Equal values may be shown once. Hit rate of the full screen: of about 16,000 compounds, about 2,600 (16%) were called active. Another 20% or so got no clear call; they are omitted. Calls follow the shape of the dose curve; as a rule, active = well fitted curve in the direction sought with a large enough effect; inconclusive = small, poorly fitted or top-dose-only effect, or effect the other way; inactive = no such curve, though single readings can be large or run the other way. Not all results are given here. A structure can be active in one record and inactive in another. % is scaled to controls: 0 for no effect and ±100 for the full control effect.",
  "data": [
    {"biological_target": "Cytochrome P450 2D6 (Homo sapiens) (UniProt P10635)", "sequence (P10635 whole entry, looked up)": "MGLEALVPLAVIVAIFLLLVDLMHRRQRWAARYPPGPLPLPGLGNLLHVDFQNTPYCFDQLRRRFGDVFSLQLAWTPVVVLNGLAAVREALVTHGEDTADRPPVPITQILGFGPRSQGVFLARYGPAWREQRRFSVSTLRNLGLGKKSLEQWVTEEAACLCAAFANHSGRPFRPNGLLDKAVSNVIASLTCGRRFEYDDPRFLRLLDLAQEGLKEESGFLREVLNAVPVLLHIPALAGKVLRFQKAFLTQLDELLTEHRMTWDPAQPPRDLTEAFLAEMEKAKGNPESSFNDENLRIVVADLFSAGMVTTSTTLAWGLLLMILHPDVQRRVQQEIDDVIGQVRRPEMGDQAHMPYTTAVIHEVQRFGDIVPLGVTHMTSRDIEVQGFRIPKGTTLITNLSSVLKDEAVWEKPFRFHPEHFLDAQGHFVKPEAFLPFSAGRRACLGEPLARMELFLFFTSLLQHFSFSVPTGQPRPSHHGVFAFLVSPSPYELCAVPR", "test": "Cytochrome panel assay with activity outcomes", "conditions": "recombinant CYP, pro-luciferin dealkylation, luminescence, p450-cyp2d6; series mostly up to 57.1 µM; activity, negative = inhibition: at the top concentration", "values": [
      {"smiles": "CC1=C/C(=N/O)C([C@H]2C=C(C)CC(C)(C)[C@@H]2O)C(C)(C)C1", "note": "(stereo partly specified)", "activity, negative = inhibition": "-8.52% [at 11.4 µM] (inactive)"},
      {"smiles": "O=C(O)Cn1ccnc1[N+](=O)[O-]", "activity, negative = inhibition": "0.12% [at 11.4 µM] (inactive)"},
      {"smiles": "CS(=O)(=O)N1CCC2(CC1)CN(C(=O)Nc1cccc(C#N)c1)C2", "activity, negative = inhibition": "-5.12% (inactive)"},
      {"smiles": "Cc1cccc(CNc2cc(-c3ccc(N(C)C)cc3)ncn2)c1", "activity, negative = inhibition": "-15.8% (inactive)"},
      {"smiles": "COc1ccc(C(O)P(=O)(OC(C)C)OC(C)C)cc1OC", "note": "(stereo unspecified)", "activity, negative = inhibition": "-13.6% (inactive)"},
      {"smiles": "O=C1c2ccccc2-c2ccc(NC(=O)[C@H]3CCCC[C@@H]3C(=O)O)cc21", "activity, negative = inhibition": "-8.68% [at 11.4 µM] (inactive)"},
      {"smiles": "COc1ccc(-n2c(=O)c(-c3ccc(F)c(F)c3)nc3cncnc32)cc1", "activity, negative = inhibition": "-5.32% (inactive)"},
      {"smiles": "CC(C)CC1NC(=S)N(C2CCCCC2)C1=O", "note": "(stereo unspecified)", "activity, negative = inhibition": "4.01% (inactive)"},
      {"smiles": "COc1cccc(Cn2c(=O)c(-c3ccccc3)nc3cnc(N4CCN(C)CC4)nc32)c1", "activity, negative = inhibition": "8.89% (inactive)"},
      {"smiles": "CCOC(=O)C1=C(C)N=C2c3ccccc3C(=O)C2C1c1ccc(Cl)cc1", "note": "(stereo unspecified)", "AC50": "15.8 µM (active)"},
      {"smiles": "C[C@](N)(Cc1ccc(O)c(O)c1)C(=O)O", "activity, negative = inhibition": "-0.0132% (inactive)"},
      {"smiles": "CN1CCc2c(c3ccccc3n2C)C1", "AC50": "12.6 µM (active)"},
      {"smiles": "O=C(c1ccccc1)c1ccc(OCCn2cnc3ccccc3c2=O)cc1", "activity, negative = inhibition": "-15.1% (inactive)"},
      {"smiles": "c1cnc(N2CCN(Cc3ccc4c(c3)OCO4)CC2)nc1", "AC50": "1 µM (active) and 200 nM (active) and inactive"},
      {"smiles": "COc1ccc(-c2cnnn2-c2ccc(NC(=O)c3ccco3)cc2)cc1OC", "AC50": "10 µM (active)"},
      {"smiles": "CS(=O)(=O)N(Cc1cc2ccccc2[nH]c1=O)C1CCCCC1", "activity, negative = inhibition": "-8.47% (inactive)"},
      {"smiles": "Cc1c(N2C(=O)CS/C2=N\\N=C\\c2ccc(Cl)cc2)c(=O)n(-c2ccccc2)n1C", "activity, negative = inhibition": "21% (inactive)"},
      {"smiles": "Cc1ccc(N2CC(C(=O)Nc3cc(C)on3)CC2=O)cc1", "note": "(stereo unspecified)", "activity, negative = inhibition": "-5.5% (inactive)"},
      {"smiles": "O=S(=O)(c1ccc(F)cc1)N1CCCC(CO)C1", "note": "(stereo unspecified)", "activity, negative = inhibition": "2.41% (inactive)"},
      {"smiles": "O=C(O)/C(=C/c1c(C(=O)O)[nH]c2cc(Cl)cc(Cl)c12)c1ccccc1", "activity, negative = inhibition": "-0.959% (inactive)"},
      {"smiles": "CCOC(=O)C1CCCN(C(=O)CCCOc2cc(=O)n(C)c3ccccc23)C1", "note": "(stereo unspecified)", "activity, negative = inhibition": "-22.4% (inactive)"},
      {"smiles": "CN1CCN(c2ncc3nc(-c4cc(F)cc(F)c4)c(=O)n(CCc4ccccc4)c3n2)CC1", "activity, negative = inhibition": "-8.55% (inactive)"},
      {"smiles": "O=C(O)CCC(O)=C1S(=O)(=O)OCCOS1(=O)=O", "activity, negative = inhibition": "-8.4% [at 11.4 µM] (inactive)"},
      {"smiles": "COc1ccc(O[C@H]2C=C[C@@H](c3ccccc3)O[C@H]2CO/N=C\\C[C@@H]2C=C[C@H](OC(C)=O)[C@H](COC(C)=O)O2)cc1", "activity, negative = inhibition": "-5.75% [at 11.4 µM] (inactive)"},
      {"smiles": "O=C(C1CCN(S(=O)(=O)c2cccc3nsnc23)CC1)N1CCN(c2ccccc2F)CC1", "activity, negative = inhibition": "-19.3% (inactive)"}
    ]}
  ]
}
